This is part of a sample that, as a whole, favours compounds with a hit. Of some 83,000 tested, about 20% had one in any assay.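 In brief: 96-well plates, 48 h treatment, single concentration, percent growth endpoint.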 The source made the active and inactive calls. How the source made its calls: active means growth percent below 10; inactive means the rest.
test system: HL-60(TB) leukemia; assay: NCI-60 one-dose screen, 48 h (100 = growth as untreated, 0 = no growth, -100 = all killed); settings: 10 µM unless noted

Compound | growth
CC(O)CN(CCO)CCN(CCO)CC(C)O (stereo not given) | 102% (inactive)
O=C(/C=C/c1cccs1)Nc1ncc(Cc2ccc(Cl)c(Cl)c2)s1 | 14% (inactive)
CCOC(=O)c1nn(-c2ccc(S(N)(=O)=O)cc2)c2nc(C)cc(=O)n12 | 101% (inactive)
O=C1COCCN1c1ccc(NCc2cn(C(=O)c3ccc(Cl)cc3)c3ccccc23)cc1 | 90.6% (inactive)
CNc1nc(S(=O)c2ccc(C#N)cc2)nc2ccccc12 (stereo not given) | 79.9% (inactive)
COc1ccc(Cc2cnc(NC(=O)c3ccc4c(c3)OCCO4)s2)cc1 | -42.1% (active)
CC(=O)NNC(=O)c1sc(NC(C)=O)nc1C | 101% (inactive)
COc1cc(NCCCN(CC(C)C)CC(C)C)c2ncccc2c1 | 89.8% (inactive)
O=C(Nc1cccc(Cl)c1)Nc1cccc(Cl)c1 | 43.9% (inactive)
Cc1ccc(S(=O)(=O)N/N=C2\CCCc3ccccc32)cc1 | 80.4% (inactive)
CSc1nc(O)c(-c2ccccc2)c(=O)[nH]1 | 89.5% (inactive)
CCOC(=O)c1ccc(NC(=O)Nc2nccs2)cc1 | -50.1% (active)
C=CCOC(=O)C1=C(C)NC(=O)NC1c1c(Cl)n(C)c2ccccc12 (stereo not given) | 109% (inactive)
C#CCNC(=O)CC[C@@H](C)[C@H]1CC[C@H]2[C@@H]3CC[C@@H]4CC(=O)CC[C@]4(C)[C@H]3CC[C@]12C | -30% [100 µM] (active)
COc1cc2c(c(OC)c1OC)-c1cc(I)c(O)cc1[C@@H](NC(C)=O)CC2 | 12.7% (inactive)
O=C(CN1CCOCC1)Nc1ccc2ncnc(Nc3ccc(OCc4cccc(F)c4)c(Cl)c3)c2c1 | 75.2% (inactive)
CC1=NN(C(=O)c2nn(-c3ccc(Cl)cc3)cc2O)C(=O)C1 | 5.71% (active)
O=C(NCCO)Nc1ccc(-c2nc(N3CCOCC3)c3cccn3n2)cc1 | 24.2% (inactive)
COc1cc(O)c2c(=O)c3c(CC=C(C)C)cc(OC)c(O)c3oc2c1 | -15.9% (active)
CC/C=C\C[C@H]1C/C=C2/C(=O)C=C[C@H]2C/C=C\CCCC(=O)O1 | 7.94% (active)

Compound | growth
COc1c(Cl)cc(Cl)cc1Cl | 98.7% (inactive)
COc1ccc2nc(N/N=C(\C)c3ccccn3)cc(C)c2c1 | -64.7% (active)
CCCCCCNC(=O)Oc1ccc(/C(=C(\C)c2ccccc2)c2ccc(OCCN(CC)CC)cc2)cc1 | 9.56% (active)
CN=C(N)N/N=C(\c1ccccc1)c1ccc(Br)cc1 | -52.5% (active)
CN1CC(c2ccc(Br)cc2)C(C(=O)c2ccc(Br)cc2)C12C(=O)Nc1ccccc12 (stereo not given) | 98.4% (inactive)
CN(C)c1ccc(-c2cc(-c3ccc(Nc4nc(Nc5ccccc5)nc(Nc5ccc(Cl)cc5)n4)cc3)nc(N)n2)cc1 | 56.3% (inactive)
CCOc1ccc(C2N(c3cc(OC)c(OC)c(OC)c3)C(=O)C2(F)F)cc1 (stereo not given) | -16% (active)
N#Cc1c(N)nc2c(nnn2-c2cccc(Br)c2)c1N | 95.9% (inactive)
COc1ccc2c(c1)c(=O)oc1c(C)c(OCC(C)=O)ccc12 | 110% (inactive)
CCCCC(CC)COC(C)=O (stereo not given) | 100% (inactive)
COc1ccc(-c2cncn2-c2ccc(-c3nc4cc(OC)c(OC)c(OC)c4s3)cc2)cc1N | 27.8% (inactive)
COc1ccc(-c2c(NC(=O)Nc3ccc(Cl)c(C(F)(F)F)c3)cnn2-c2ccc(S(N)(=O)=O)cc2)cc1 | -15% (active)
CNC(=O)c1[nH]cc(-c2ccc(OC)cc2)c1-c1cc(OC)c2c(c1OC)OCO2 | 96.4% (inactive)
O=C(c1ccccc1)c1ccc(N2C(=O)C3C4c5ccccc5C(/C=C/C(=O)c5ccccn5)(c5ccccc54)C3C2=O)cc1 (stereo not given) | 30% (inactive)
COC(=O)/C=C/c1cc(OC(C)=O)c2c(c1)C(C(=O)OC)C(c1ccc(OC(C)=O)c(OC(C)=O)c1)O2 (stereo not given) | -35% (active)
c1ccc(CCn2nnc3c(Nc4ccc(N5CCOCC5)cc4)ncnc32)cc1 | 96.7% (inactive)
Cc1cc(C)c(O)c(CNCCCNCc2cc(C)cc(C)c2O)c1 | 48.6% (inactive)
c1ccc(Oc2c3ccccc3nc3ccccc23)cc1 | -16.4% (active)
Clc1cc(Cl)c(OCCCCCCN2CCNCC2)c(Cl)c1 | -34.3% (active)
COc1ccc(N=Nc2ccc(O)c(=O)cc2)cc1 | -33.2% (active)

Source: PubChem BioAssay (NCI)
